This passage reports growth results from PubChem BioAssay (NCI).

Structures are written as SMILES. This is part of a sample that, as a whole, favours compounds with a hit. Of some 83,000 tested, about 20% had one in any assay.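 96-well plates, one dose, 48 hours. Percent growth reported; active if below 10.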 A number with no mark means an inactive call. Calls of active or inactive are those of the source.

Some test systems named below: NCI-H23 lung; NCI-H226 lung; NCI-H322M lung; HOP-62 NSCLC; NCI-H460 lung; HOP-92 NSCLC; A549/ATCC NSCLC; COLO 205 colon; DU-145 prostate; K-562 leukemia; MALME-3M melanoma; MDA-MB-231 breast; RXF 393 renal; SF-268 CNS; SF-295 CNS; SF-539 CNS; UACC-257 melanoma; M14 melanoma; 786-0 renal; NCI-H522 lung.
What all share (assay): NCI-60 one-dose screen, 48 h (100 = growth as untreated, 0 = no growth, -100 = all killed)
What all share (conditions): 10 µM

In the case of `COC(=O)C(O)c1ccccc1` (stereo not given), the growth was 106% in the assay with NCI-H23 lung; 107% with NCI-H226 lung; 125% with NCI-H322M lung; 105% in the assay with HOP-62 NSCLC; 105% in the assay with NCI-H460 lung; 95.6% in the assay on HOP-92 NSCLC. The growth with A549/ATCC NSCLC is 115%; in the assay with COLO 205 colon, 111%; in the assay with DU-145 prostate, 114%; in the assay with K-562 leukemia, 101%; in the assay on MALME-3M melanoma, 134%; with MDA-MB-231 breast, 91%. The growth in the assay with RXF 393 renal was 111%; in the assay with SF-268 CNS it was 102%; in the assay on SF-295 CNS, 139%; in the assay with SF-539 CNS, 98%; with UACC-257 melanoma, 116%; in the assay on M14 melanoma, 105%.

Regarding `N#CCCc1ccc(O)cc1`, the growth in the assay on NCI-H23 lung is 117%; in the assay on NCI-H226 lung, 102%; in the assay on NCI-H322M lung, 102%; in the assay with HOP-62 NSCLC, 104%; in the assay on NCI-H460 lung, 103%; in the assay on HOP-92 NSCLC, 108%. Besides, the growth with 786-0 renal is 104%; in the assay with COLO 205 colon, 114%; in the assay on DU-145 prostate, 117%; in the assay on K-562 leukemia it was 100%; in the assay with MALME-3M melanoma, 108%; in the assay on MDA-MB-231 breast it was 116%. For the same compound, the growth in the assay on RXF 393 renal was 106%; in the assay with SF-268 CNS, 110%; with SF-295 CNS, 97.8%; in the assay with SF-539 CNS it was 99.4%; in the assay with M14 melanoma, 108%.

In the case of `CC(=O)OCCC(C)CCC=C(C)C` (stereo not given), the growth in the assay on NCI-H23 lung is 105%; with NCI-H226 lung it was 105%; with NCI-H322M lung, 114%; with HOP-62 NSCLC, 108%; with NCI-H460 lung, 104%; in the assay with NCI-H522 lung, 92.7%. The growth was 101% with A549/ATCC NSCLC; 108% in the assay with 786-0 renal; 114% in the assay with COLO 205 colon; 107% in the assay with DU-145 prostate; 98.5% in the assay with K-562 leukemia; 114% in the assay with MALME-3M melanoma. For the same compound, the growth with MDA-MB-231 breast is 98.1%; with RXF 393 renal it was 116%; with SF-268 CNS it was 97.2%; in the assay with SF-295 CNS, 106%; in the assay on SF-539 CNS, 99.1%; with UACC-257 melanoma, 106%.

As for `CC(=O)OC(OC(C)=O)C1CCCO1` (stereo not given), the growth in the assay with NCI-H23 lung is 97.4%; in the assay on NCI-H226 lung it was 103%; with NCI-H322M lung, 114%; with HOP-62 NSCLC it was 99.2%; in the assay with NCI-H460 lung, 109%; with HOP-92 NSCLC, 94.1%. The growth in the assay with A549/ATCC NSCLC was 101%; in the assay with COLO 205 colon, 105%; in the assay on DU-145 prostate, 112%; in the assay on K-562 leukemia it was 135%; in the assay with MALME-3M melanoma, 112%; in the assay on MDA-MB-231 breast, 91.8%. The growth was 115% in the assay on RXF 393 renal; 97.8% with SF-268 CNS; 112% in the assay on SF-295 CNS; 100% in the assay on SF-539 CNS; 98% in the assay with UACC-257 melanoma.

As to `O=C(O)C(Cc1ccccc1)C(=O)O`, the growth was 95.1% in the assay on NCI-H23 lung; 95.5% with NCI-H226 lung; 105% in the assay on NCI-H322M lung; 118% in the assay on HOP-62 NSCLC; 101% in the assay on NCI-H460 lung; 106% with NCI-H522 lung. The growth in the assay on A549/ATCC NSCLC is 103%; with 786-0 renal, 99.4%; in the assay on COLO 205 colon, 110%; in the assay with DU-145 prostate, 113%; with K-562 leukemia, 108%; in the assay on MALME-3M melanoma, 115%. Also, the growth is 104% in the assay on MDA-MB-231 breast; 104% with RXF 393 renal; 110% with SF-268 CNS; 98.1% in the assay on SF-295 CNS; 102% in the assay with SF-539 CNS; 108% with UACC-257 melanoma. The growth in the assay on M14 melanoma was 104%.

Turning to `O/N=C/c1ccc(O)cc1O`, the growth in the assay with NCI-H23 lung was 105%; with NCI-H226 lung it was 108%; in the assay on NCI-H322M lung, 117%; in the assay on HOP-62 NSCLC, 101%; in the assay with NCI-H460 lung, 109%; with NCI-H522 lung it was 86%. The growth in the assay with A549/ATCC NSCLC is 91.4%; with 786-0 renal, 108%; in the assay on COLO 205 colon it was 111%; with DU-145 prostate it was 112%; in the assay on K-562 leukemia, 105%; in the assay with MALME-3M melanoma, 109%. Besides, the growth in the assay on MDA-MB-231 breast is 105%; in the assay with RXF 393 renal, 112%; in the assay on SF-268 CNS, 105%; with SF-295 CNS it was 107%; in the assay on SF-539 CNS it was 104%; with UACC-257 melanoma, 87.7%.

On to `c1ccc(Cc2ccccc2)cc1`, for which the growth is 107% in the assay on NCI-H23 lung; 112% in the assay with NCI-H226 lung; 96.2% with NCI-H322M lung; 101% in the assay with HOP-62 NSCLC; 109% in the assay with NCI-H460 lung; 59.2% in the assay on HOP-92 NSCLC. For the same compound, the growth was 39.8% in the assay with A549/ATCC NSCLC; 92.7% in the assay on 786-0 renal; 125% in the assay on COLO 205 colon; 103% in the assay on DU-145 prostate; 119% in the assay with K-562 leukemia; 96% in the assay with MALME-3M melanoma. In addition, the growth in the assay with MDA-MB-231 breast was 105%; with SF-268 CNS, 107%; in the assay with SF-295 CNS, 110%; in the assay with SF-539 CNS, 93.5%; in the assay on M14 melanoma it was 112%.

`COc1ncnc2c1cnn2C`: the growth is 106% with NCI-H23 lung; 106% with NCI-H226 lung; 116% in the assay on NCI-H322M lung; 94.4% in the assay with HOP-62 NSCLC; 106% in the assay with NCI-H460 lung; 99.9% in the assay with HOP-92 NSCLC. The growth in the assay on A549/ATCC NSCLC was 105%; in the assay with COLO 205 colon, 104%; with DU-145 prostate, 111%; in the assay on K-562 leukemia it was 115%; in the assay with MALME-3M melanoma it was 126%; in the assay with MDA-MB-231 breast it was 100%. Besides, the growth in the assay on RXF 393 renal was 114%; in the assay with SF-268 CNS, 101%; in the assay with SF-295 CNS, 112%; with SF-539 CNS it was 96.8%; with UACC-257 melanoma, 106%.

With `CC(C)(N)COS(=O)(=O)O`, the growth in the assay on NCI-H23 lung is 116%; with NCI-H226 lung it was 104%; in the assay on NCI-H322M lung, 115%; with HOP-62 NSCLC it was 98.3%; with NCI-H460 lung it was 103%; in the assay with HOP-92 NSCLC it was 87.6%. Further, the growth in the assay on 786-0 renal was 94.7%; in the assay on COLO 205 colon, 105%; with DU-145 prostate, 111%; with K-562 leukemia it was 104%; with MALME-3M melanoma, 108%; in the assay on MDA-MB-231 breast, 93.4%. Besides, the growth in the assay on RXF 393 renal was 110%; with SF-268 CNS it was 92.7%; with SF-295 CNS, 101%; in the assay on SF-539 CNS, 99.3%; in the assay with M14 melanoma, 98.1%.

On to `Nc1ncnc2[nH]ncc12`, for which the growth in the assay with NCI-H23 lung is 17.7%; in the assay with NCI-H226 lung, 34.8%; in the assay with NCI-H322M lung it was 0.523% (active); with HOP-62 NSCLC it was 20.9%; in the assay with NCI-H460 lung, 12.3%; in the assay with HOP-92 NSCLC, -21.4% (active). Also, the growth with A549/ATCC NSCLC was 23%; with COLO 205 colon, 10.8%; in the assay on DU-145 prostate, 2.47% (active); in the assay on K-562 leukemia it was 13%; in the assay with MALME-3M melanoma it was 21.3%; in the assay on MDA-MB-231 breast it was 5.28% (active). For the same compound, the growth was 14.9% with RXF 393 renal; 29.9% in the assay with SF-268 CNS; 21% in the assay on SF-295 CNS; 35.6% with SF-539 CNS; 16.3% in the assay with UACC-257 melanoma.
